Our source for the residual activity values is ChEMBL document CHEMBL2218924, “A broad activity screen in support of a chemogenomic map for kinase signalling research and drug discovery” (Biochem J, 2013).

In test [1] the target is MAP kinase-activated protein kinase 2 (Homo sapiens) (UniProt P49137). The settings on record: at 10 µM.
The target in test [2] is MAP kinase-activated protein kinase 3 (Homo sapiens) (UniProt Q16644). Particulars: at 10 µM.
In test [3] the target is Serine/threonine-protein kinase MARK1 (Homo sapiens) (UniProt Q9P0L2). Particulars: at 1 µM.
For test [4] the target is unchanged. The settings on record: at 10 µM.
Test [5] has as its target Dual specificity mitogen-activated protein kinase kinase 1 (Homo sapiens) (UniProt Q02750). The settings on record: at 1 µM.
Test [6] concerns the target Maternal embryonic leucine zipper kinase (Homo sapiens) (UniProt Q14680). Particulars: at 1 µM.
The target is the same in test [7]. The settings on record: at 10 µM.
In test [8] the target is Misshapen-like kinase 1 (Homo sapiens) (UniProt Q8N4C8). Particulars: at 1 µM.
For test [9] the target is unchanged. The settings on record: at 10 µM.
Test [10] concerns the target T1, Dual specificity mitogen-activated protein kinase kinase 6 (Homo sapiens) (UniProt P52564).
T1 sequence (whole entry): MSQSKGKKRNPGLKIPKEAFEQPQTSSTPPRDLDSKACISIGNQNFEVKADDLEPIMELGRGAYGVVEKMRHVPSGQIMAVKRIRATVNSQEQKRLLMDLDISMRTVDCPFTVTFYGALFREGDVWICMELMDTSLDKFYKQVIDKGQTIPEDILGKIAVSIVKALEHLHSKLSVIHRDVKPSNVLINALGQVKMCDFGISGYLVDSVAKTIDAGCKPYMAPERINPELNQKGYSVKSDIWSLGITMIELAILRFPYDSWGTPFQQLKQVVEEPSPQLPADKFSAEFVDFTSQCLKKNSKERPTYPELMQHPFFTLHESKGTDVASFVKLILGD
The settings on record: at 10 µM.

Test [11] deals with T2, Dual specificity mitogen-activated protein kinase kinase 7 (Homo sapiens) (UniProt O14733).
T2 sequence (whole entry): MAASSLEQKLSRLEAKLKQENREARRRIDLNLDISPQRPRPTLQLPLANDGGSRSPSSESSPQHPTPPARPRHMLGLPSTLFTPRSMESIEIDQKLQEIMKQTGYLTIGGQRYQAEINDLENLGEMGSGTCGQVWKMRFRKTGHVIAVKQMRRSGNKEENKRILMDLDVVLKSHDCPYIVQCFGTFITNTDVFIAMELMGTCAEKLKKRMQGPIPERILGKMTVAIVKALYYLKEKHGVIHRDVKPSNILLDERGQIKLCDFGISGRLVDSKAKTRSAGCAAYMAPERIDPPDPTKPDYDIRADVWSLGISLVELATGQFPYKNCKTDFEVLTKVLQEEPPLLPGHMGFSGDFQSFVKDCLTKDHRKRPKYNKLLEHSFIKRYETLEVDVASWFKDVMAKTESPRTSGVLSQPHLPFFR
The settings on record: at 1 µM.

Test [12] addresses T2, Dual specificity mitogen-activated protein kinase kinase 7 (Homo sapiens). The settings on record: at 10 µM.
In test [13] the target is Myosin light chain kinase, smooth muscle (Homo sapiens) (UniProt Q15746). Particulars: at 1 µM.
Test [14] shares this target. Particulars: at 10 µM.
Test [15] concerns the target Mitogen-activated protein kinase kinase kinase 9 (Homo sapiens) (UniProt P80192). Particulars: at 1 µM.
The target is the same in test [16]. Particulars: at 10 µM.
Test [17] concerns the target Serine/threonine-protein kinase MRCK alpha (Homo sapiens) (UniProt Q5VT25). Particulars: at 1 µM.
For test [18] the target is unchanged. The settings on record: at 10 µM.
The target of test [19] is Dual specificity mitogen-activated protein kinase kinase 1 (Homo sapiens) (UniProt Q02750). Particulars: at 10 µM.
Test [20] addresses T1, Dual specificity mitogen-activated protein kinase kinase 6 (Homo sapiens). The settings on record: at 1 µM.

Sequence of MAP kinase-activated protein kinase 3 (Homo sapiens) (Q16644 whole entry, looked up): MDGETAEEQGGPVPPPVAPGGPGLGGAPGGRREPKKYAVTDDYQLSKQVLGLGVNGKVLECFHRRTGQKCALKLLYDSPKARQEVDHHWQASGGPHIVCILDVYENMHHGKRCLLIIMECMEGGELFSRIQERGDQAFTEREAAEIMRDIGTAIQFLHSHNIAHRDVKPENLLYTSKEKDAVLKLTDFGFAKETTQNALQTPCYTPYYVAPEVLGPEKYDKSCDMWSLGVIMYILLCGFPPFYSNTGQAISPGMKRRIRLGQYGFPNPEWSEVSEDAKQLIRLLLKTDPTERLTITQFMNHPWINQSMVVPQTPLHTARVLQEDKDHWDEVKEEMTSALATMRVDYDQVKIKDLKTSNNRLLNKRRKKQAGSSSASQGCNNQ
Sequence of Misshapen-like kinase 1 (Homo sapiens) (Q8N4C8 whole entry, looked up): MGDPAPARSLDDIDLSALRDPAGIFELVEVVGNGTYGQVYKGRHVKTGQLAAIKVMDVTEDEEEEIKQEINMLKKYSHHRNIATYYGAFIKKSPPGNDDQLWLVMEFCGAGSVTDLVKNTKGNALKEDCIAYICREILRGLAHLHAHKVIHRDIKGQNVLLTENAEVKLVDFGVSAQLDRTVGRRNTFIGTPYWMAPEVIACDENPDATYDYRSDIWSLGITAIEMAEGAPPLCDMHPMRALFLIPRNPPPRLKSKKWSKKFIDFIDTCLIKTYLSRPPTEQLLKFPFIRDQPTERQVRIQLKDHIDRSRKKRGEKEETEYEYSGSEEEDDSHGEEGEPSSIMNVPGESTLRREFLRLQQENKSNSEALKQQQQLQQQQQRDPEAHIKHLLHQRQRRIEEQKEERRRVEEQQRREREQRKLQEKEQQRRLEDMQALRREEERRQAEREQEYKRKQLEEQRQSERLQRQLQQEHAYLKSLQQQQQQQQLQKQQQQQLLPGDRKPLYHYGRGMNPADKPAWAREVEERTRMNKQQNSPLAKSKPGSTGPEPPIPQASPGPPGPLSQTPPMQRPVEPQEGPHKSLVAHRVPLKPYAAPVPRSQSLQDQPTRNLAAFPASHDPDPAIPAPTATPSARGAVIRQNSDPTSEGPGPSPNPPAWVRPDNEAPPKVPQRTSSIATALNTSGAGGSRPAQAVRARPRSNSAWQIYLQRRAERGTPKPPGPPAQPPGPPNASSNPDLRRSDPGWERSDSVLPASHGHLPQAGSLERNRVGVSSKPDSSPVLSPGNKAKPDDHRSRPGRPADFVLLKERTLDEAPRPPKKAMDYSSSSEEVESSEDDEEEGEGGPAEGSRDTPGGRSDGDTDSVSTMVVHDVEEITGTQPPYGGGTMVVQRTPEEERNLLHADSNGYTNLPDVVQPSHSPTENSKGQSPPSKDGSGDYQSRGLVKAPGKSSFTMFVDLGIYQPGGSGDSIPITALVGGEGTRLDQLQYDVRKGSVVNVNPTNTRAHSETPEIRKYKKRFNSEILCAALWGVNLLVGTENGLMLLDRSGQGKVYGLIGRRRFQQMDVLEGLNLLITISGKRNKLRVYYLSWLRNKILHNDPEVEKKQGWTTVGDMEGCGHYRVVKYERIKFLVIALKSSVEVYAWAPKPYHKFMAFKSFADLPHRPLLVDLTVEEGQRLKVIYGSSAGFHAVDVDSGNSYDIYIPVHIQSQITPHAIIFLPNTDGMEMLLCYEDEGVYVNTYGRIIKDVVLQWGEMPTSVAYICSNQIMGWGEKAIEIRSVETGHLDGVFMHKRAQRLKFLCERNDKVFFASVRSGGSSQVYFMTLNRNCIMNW
Sequence of Serine/threonine-protein kinase MARK1 (Homo sapiens) (Q9P0L2 whole entry, looked up): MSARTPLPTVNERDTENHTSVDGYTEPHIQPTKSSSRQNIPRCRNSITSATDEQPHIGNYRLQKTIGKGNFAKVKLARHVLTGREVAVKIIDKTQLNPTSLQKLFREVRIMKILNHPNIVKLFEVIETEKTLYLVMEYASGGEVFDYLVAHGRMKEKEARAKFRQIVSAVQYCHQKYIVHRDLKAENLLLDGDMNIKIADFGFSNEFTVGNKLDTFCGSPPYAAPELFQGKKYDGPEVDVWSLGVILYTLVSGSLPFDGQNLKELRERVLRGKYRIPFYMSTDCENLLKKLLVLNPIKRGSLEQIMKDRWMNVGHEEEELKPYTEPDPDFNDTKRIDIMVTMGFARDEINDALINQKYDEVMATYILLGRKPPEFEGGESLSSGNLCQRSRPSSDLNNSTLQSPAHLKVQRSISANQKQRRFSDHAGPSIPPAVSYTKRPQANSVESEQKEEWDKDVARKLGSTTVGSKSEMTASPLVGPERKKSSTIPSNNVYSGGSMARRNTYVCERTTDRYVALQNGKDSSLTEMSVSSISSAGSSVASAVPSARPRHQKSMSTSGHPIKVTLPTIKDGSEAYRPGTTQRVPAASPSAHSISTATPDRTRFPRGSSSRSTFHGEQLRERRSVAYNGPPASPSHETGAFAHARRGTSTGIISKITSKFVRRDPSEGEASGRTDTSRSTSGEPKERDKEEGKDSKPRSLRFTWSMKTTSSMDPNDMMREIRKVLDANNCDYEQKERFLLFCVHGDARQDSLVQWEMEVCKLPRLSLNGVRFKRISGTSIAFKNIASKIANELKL
Sequence of Maternal embryonic leucine zipper kinase (Homo sapiens) (Q14680 whole entry, looked up): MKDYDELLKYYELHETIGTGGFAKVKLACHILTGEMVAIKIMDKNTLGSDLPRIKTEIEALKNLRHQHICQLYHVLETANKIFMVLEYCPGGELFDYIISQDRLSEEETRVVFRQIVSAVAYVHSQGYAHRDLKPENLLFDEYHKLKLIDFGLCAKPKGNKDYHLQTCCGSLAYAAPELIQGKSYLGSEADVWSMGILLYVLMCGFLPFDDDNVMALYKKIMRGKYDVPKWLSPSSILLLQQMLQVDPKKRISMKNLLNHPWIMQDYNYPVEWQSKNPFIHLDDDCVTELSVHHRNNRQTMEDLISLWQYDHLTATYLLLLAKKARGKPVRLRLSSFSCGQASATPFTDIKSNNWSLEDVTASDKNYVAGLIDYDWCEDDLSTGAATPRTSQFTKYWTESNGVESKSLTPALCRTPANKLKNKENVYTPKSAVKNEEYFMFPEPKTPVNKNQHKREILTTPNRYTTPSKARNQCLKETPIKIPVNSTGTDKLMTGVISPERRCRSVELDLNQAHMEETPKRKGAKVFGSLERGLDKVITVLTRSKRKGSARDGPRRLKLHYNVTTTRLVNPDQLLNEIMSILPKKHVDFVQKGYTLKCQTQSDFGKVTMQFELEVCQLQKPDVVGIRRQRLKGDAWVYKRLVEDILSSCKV
Sequence of Myosin light chain kinase, smooth muscle (Homo sapiens) (Q15746 whole entry): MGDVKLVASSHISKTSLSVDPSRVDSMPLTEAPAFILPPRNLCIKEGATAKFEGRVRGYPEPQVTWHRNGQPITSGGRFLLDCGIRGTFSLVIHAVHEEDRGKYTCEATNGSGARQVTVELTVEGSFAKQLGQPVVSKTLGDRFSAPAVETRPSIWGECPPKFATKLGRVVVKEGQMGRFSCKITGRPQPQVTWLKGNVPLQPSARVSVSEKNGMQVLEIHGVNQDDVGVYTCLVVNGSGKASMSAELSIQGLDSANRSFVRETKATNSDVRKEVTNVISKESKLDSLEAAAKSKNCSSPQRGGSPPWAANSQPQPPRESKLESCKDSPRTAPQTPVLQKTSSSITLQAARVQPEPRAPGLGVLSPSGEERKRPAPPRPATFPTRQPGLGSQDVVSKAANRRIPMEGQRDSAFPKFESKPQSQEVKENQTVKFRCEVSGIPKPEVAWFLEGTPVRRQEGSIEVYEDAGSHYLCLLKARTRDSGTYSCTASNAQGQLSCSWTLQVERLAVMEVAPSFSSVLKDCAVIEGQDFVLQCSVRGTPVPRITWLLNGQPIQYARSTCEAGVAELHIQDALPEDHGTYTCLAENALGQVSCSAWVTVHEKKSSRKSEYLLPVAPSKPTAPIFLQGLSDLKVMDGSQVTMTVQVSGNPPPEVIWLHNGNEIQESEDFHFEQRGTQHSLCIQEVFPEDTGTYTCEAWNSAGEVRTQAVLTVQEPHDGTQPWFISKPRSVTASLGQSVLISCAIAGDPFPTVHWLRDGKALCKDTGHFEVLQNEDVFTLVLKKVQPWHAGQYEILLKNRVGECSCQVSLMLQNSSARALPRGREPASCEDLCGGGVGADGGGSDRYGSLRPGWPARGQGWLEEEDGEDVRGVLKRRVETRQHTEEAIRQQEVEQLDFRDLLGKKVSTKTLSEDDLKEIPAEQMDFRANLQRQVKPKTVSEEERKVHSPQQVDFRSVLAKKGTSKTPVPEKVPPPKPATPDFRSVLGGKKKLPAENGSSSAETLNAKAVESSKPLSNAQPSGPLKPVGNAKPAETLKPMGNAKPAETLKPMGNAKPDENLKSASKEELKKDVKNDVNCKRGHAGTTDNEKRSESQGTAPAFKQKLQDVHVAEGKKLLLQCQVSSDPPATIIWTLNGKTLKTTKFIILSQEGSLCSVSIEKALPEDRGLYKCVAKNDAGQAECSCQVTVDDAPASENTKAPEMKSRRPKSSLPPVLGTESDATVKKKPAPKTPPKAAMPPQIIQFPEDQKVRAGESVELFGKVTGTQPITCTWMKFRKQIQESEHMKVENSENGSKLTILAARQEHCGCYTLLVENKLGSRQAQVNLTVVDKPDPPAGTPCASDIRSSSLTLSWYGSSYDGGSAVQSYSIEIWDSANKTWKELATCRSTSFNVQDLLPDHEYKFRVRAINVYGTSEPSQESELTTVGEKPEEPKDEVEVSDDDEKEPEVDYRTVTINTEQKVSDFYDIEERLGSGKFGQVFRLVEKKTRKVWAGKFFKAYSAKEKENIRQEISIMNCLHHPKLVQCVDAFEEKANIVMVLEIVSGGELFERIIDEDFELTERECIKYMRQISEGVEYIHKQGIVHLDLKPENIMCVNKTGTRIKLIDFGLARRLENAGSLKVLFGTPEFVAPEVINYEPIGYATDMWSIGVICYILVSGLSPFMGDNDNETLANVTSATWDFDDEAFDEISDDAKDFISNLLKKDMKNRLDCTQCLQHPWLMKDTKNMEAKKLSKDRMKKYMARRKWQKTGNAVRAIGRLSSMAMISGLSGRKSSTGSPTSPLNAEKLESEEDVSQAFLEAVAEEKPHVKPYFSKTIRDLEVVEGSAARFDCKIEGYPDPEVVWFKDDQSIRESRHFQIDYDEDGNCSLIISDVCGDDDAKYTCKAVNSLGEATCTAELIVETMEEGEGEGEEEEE

Turning to `CC(C)c1nn(-c2c(Cl)cccc2Cl)c2nc(Cc3ccc(OCCO)cc3)[nH]c(=O)c12`, the residual activity in test [1] was 89%; in [2], 91%; in test [3], 80%; in [4], 47%; in test [5], 82%; in [6], 65%. Besides, the residual activity in test [7] came out at 67%; in [8], 97%; in test [9] it was 93%; in test [10] it was 90%; in test [11], 84%; in test [12] it was 77%. The residual activity came to 105% in test [13]; 99% in [14]; 86% in [15]; 48% in [16]; 106% in [17]; 102% in test [18].

As to `O=C(CCCc1ccc(-c2ccccc2F)cc1)Nc1ccc(O)cc1`, the residual activity was determined as 76% in [1]; 102% in test [3]; 94% in [4]; 103% in test [5]; 111% in test [19]; 100% in test [6]. Also, the residual activity amounted to 77% in test [7]; 111% in test [8]; 102% in test [9]; 98% in test [20]; 75% in [10]; 89% in test [11]. Besides, the residual activity in test [12] is 85%; in test [13], 102%; in test [14], 82%; in [15] it was 91%; in [16], 89%; in test [17] it was 107%. The residual activity in test [18] is 136%.

Consider `O=C(c1cc2cc(O)ccc2[nH]1)c1cc2cc(O)ccc2[nH]1`, for which the residual activity in [1] turned out to be 51%; in test [3], 40%; in test [4], 5%; in [5], 80%; in test [19], 26%; in test [6] it was 27%. In addition, the residual activity in test [7] is 3%; in [8] it was 21%; in test [9] it was 4%; in test [20] it was 112%; in [11], 113%; in [12], 63%. Moreover, the residual activity in test [13] was 70%; in [14], 35%; in test [15] it was 16%; in [16] it was 4%; in test [18], 78%.

As to `COc1cc2nccc(Oc3ccc(NC(=S)NC(=O)c4ccccc4C)cc3)c2cc1OC`, the residual activity was found to be 66% in [1]; 56% in test [2]; 81% in test [3]; 75% in test [4]; 86% in test [5]; 68% in test [19]. The residual activity in [6] is 98%; in test [7], 84%; in test [8], 77%; in test [9], 69%; in test [20] it was 65%; in [10] it was 71%. In addition, the residual activity in test [11] was 93%; in test [12], 87%; in test [13] it was 67%; in test [14], 80%; in test [15], 63%; in test [16], 41%. Also, in test [18], the residual activity was determined as 124%.

For the compound `O=c1cc(N2CCNCC2)oc2c(-c3ccccc3)cccc12`, the residual activity in test [1] stood at 85%; in [2], 89%; in test [3], 82%; in test [4], 89%; in test [5] it was 99%; in test [19], 89%. Besides, the residual activity in [6] was 80%; in test [7], 78%; in [8], 104%; in test [9], 99%; in test [20], 92%; in test [10], 89%. Also, the residual activity in [11] is 100%; in test [12] it was 79%; in [13] it was 93%; in test [14] it was 95%; in [15], 88%; in test [16], 104%. The residual activity in test [17] amounted to 86%.

Regarding `CC(C)(C)c1nc2c3ccc(F)cc3c3c(=O)[nH]ccc3c2[nH]1`, the residual activity came out at 62% in test [1]; 29% in test [3]; 14% in [4]; 66% in test [5]; 20% in test [19]; 2% in [6]. Further, the residual activity in test [7] turned out to be 2%; in [8], 81%; in [9], 78%; in test [20] it was 39%; in test [10], 41%; in [11], 69%. The residual activity in test [12] is 35%; in test [13], 2%; in test [14], 4%; in test [15], 9%; in test [16], 21%.

In the case of `CSc1nc(-c2ccc(F)cc2)c(-c2ccnc(NC(C)c3ccccc3)c2)[nH]1` (centres undefined), the residual activity amounted to 98% in [1]; 94% in test [3]; 76% in test [4]; 88% in [6]; 61% in test [7]; 59% in test [9]. For the same compound, the residual activity in [20] was 70%; in test [10], -2%; in test [11], 99%; in test [12], 48%; in test [14] it was 68%; in test [15], 99%. Also, in test [16], the residual activity came out at 85%.

As to `O=C(c1ccccc1)c1ccc(N2CCOCC2)cc1O`, the residual activity in [1] was 89%; in test [2], 93%; in test [3] it was 93%; in test [4], 83%; in [5], 80%; in test [19], 90%. For the same compound, the residual activity in [6] is 85%; in [7], 65%; in test [8] it was 85%; in test [9], 60%; in [20] it was 85%; in [10], 79%. The residual activity in [11] is 98%; in [12], 85%; in [13], 88%; in test [14], 87%; in [17], 100%; in [18], 100%.

On to `COc1ccc2c(c1)c(C1=C(c3c[nH]c4ccccc34)C(=O)NC1=O)cn2CCCN(C)C`, for which the residual activity in [2] was determined as 135%; in test [3], 75%; in [4], 53%; in [5], 102%; in [19] it was 75%; in test [6], 54%. Moreover, the residual activity in test [7] was 26%; in test [9], 61%; in test [20], 110%; in [12], 104%; in test [13], 51%; in [14] it was 15%. Further, the residual activity came out at 63% in test [15], 15% in test [16], 74% in [17] and 80% in test [18].

As to `CCCCc1c(-c2ccc(OC)cc2)[nH]c2nccnc12`, the residual activity amounted to 109% in test [1]; 109% in [2]; 78% in test [3]; 76% in [4]; 140% in [5]; 112% in [19]. The residual activity is 74% in [6]; 75% in test [7]; 104% in test [8]; 128% in [20]; 80% in [10]; 104% in test [13]. The residual activity is 83% in test [14], 16% in test [15], 19% in [16] and 88% in test [18].

`Cn1sc(=O)n(Cc2ccccc2)c1=O`: the residual activity came to 93% in test [1]; 76% in test [3]; 70% in [4]; 96% in test [5]; 88% in test [6]; 65% in test [7]. In addition, the residual activity in test [8] turned out to be 96%; in [9], 91%; in test [13], 90%; in test [14], 91%; in test [15] it was 92%; in [16] it was 88%. In addition, the residual activity was 98% in test [17] and 92% in test [18].

Turning to `CCCC(=O)Oc1ccc2[nH]c(C(=O)c3cc4ccccc4[nH]3)cc2c1`, the residual activity worked out at 87% in [1]; 94% in test [2]; 80% in [3]; 84% in [4]; 93% in [5]; 100% in [19]. Also, the residual activity in test [6] worked out at 88%; in test [7], 87%; in test [8], 82%; in test [9] it was 82%; in test [20], 99%; in test [11] it was 104%. Also, the residual activity worked out at 81% in [12]; 90% in test [13]; 97% in test [14]; 80% in test [15]; 88% in test [16]; 102% in test [17]. Further, in test [18], the residual activity amounted to 102%.

`NC(=O)Nc1sc(-c2ccc(F)cc2)cc1C(N)=O`: the residual activity in [1] was 83%; in test [2], 86%; in test [3], 57%; in [4], 17%; in test [5], 44%; in test [19], 34%. The residual activity in test [6] turned out to be 72%; in test [7], 24%; in test [8] it was 81%; in [9], 47%; in test [20], 97%; in test [10] it was 41%. Moreover, the residual activity was found to be 96% in [11]; 44% in test [12]; 92% in test [13]; 31% in test [14]; 9% in test [15]; 1% in [16].

With `COc1cc2ncnc(Nc3cccc(Cl)c3)c2cc1OC`, the residual activity in test [1] was 105%; in [2], 65%; in test [4], 83%; in test [5] it was 114%; in test [19], 71%; in [6] it was 89%. The residual activity in [7] stood at 59%; in [9], 76%; in test [20] it was 47%; in test [10], 26%; in [13], 64%; in test [14], 28%. Besides, the residual activity in [15] was found to be 76%; in test [16], 21%; in test [17], 107%; in [18] it was 111%.
